From PubChem BioAssay
Pf growth 48h – Primary qHTS for delayed death inhibitors of the malarial parasite plastid, 48 hour incubation; 5.9% of 310,000 active; Potency, µM (doses to about 28.7 µM), inactives show at the top dose activity change, negative = inhibition, most hits filed as inhibitors; AID 504832, 2011; P. falciparum luciferase growth in erythrocytes, 48 h; also: potency is read from the fitted curve at half-maximal effect; % is scaled to controls: 0 for no effect and ±100 for the full control effect
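Luciferase-expressing P. falciparum in infected erythrocytes (2% hematocrit, 0.1% parasitemia final) in RPMI 1640/0.5% Albumax were exposed to compound for 48 hours at 37 C, 5% CO2; growth read as luminescence.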
Pf growth 96h – Primary qHTS for delayed death inhibitors of the malarial parasite plastid, 96 hour incubation. P. falciparum luciferase reporter growth, 96 h. Potency, µM (doses to about 28.7 µM), for inactives: at the top dose activity change, negative = inhibition, most hits filed as inhibitors. 6.9% of 320,000 active. AID 504834, 2011; also: potency is read from the fitted curve at half-maximal effect; % is scaled to controls: 0 for no effect and ±100 for the full control effect
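96 h incubation, 37 C, 5% CO2, of luciferase-reporter P. falciparum-infected RBCs (2% hematocrit, 0.05% parasitemia final) with test compounds; endpoint luminescence.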
Cycloheximide cs – Cycloheximide Counterscreen for Small Molecule Inhibitors of Shiga Toxin; AID 2314, 2010; max response, %; 12% of 300,000 active; cell reporter, cycloheximide protein synthesis inhibition counterscreen; in the data active = max response mostly above about 13%, no sharp cut-off; inactive = mostly below about 14%; also: read at 38.3 µM for the half of the compounds with a filed dose; 0% is about no effect
Shiga inhibitor – A qHTS for Small Molecule Inhibitors of Shiga Toxin. Vero cells, Shiga toxin protein synthesis inhibition reporter. inhibition, % at 38.7 µM. 9.2% of 290,000 active; in the data active = inhibition mostly above about 28%, no sharp cut-off; inactive = mostly below about 43%; also: 0% is about no effect
Starred values were filed as active, the others as inactive; ? = inconclusive; . = no result shown; [ ] = remark or other dose. This is a sample that favours compounds with a hit; in the whole collection about 21% have one here. Unless noted, calls follow the shape of the dose curve; as a rule, active = well fitted inhibition curve with a large enough effect; inconclusive = small, poorly fitted or top-dose-only effect, or another doubt; inactive = no such curve, though single readings can be large or run the other way.

SMILES | Pf growth 48h | Pf growth 96h | Cycloheximide cs | Shiga inhibitor
CN1CN(C)C(c2ccncc2)=C1c1ccncc1 | 1% | ? | 0 | 23
Cc1cc(=O)[nH]c(-c2ccccc2OC(F)(F)F)n1 | 0% | 0% | -3 | -2
O=C(c1cc(-c2ccc(Br)cc2)n[nH]1)N1CCN(C(=O)c2ccccc2Br)CC1 | 9.3µM* | -15% | 12 | -9
C[n+]1cccc(C2C(C#N)=C(N)Oc3c2ccc2ccccc32)c1 (configuration not stated) | 0.29µM* | ? | 51* | 76*
N#Cc1nc(COc2cccc(Cl)c2)oc1NCc1ccncc1 | ? | ? | 18* | 54
CCOC(=O)C1CCN(S(=O)(=O)c2ccc3c(c2)NC(=O)CS3)CC1 | -7% | 61% | 5 | 12
CCN(CC)c1ccc(S(=O)(=O)N2CCOCC2)cc1NC(=O)CN1CCN(Cc2ccccc2)CC1 | ? | 10µM* | -4 | -9
O=C(O)Cc1sc(Nc2ccccc2)nc1-c1cccs1 | 60% | 113% | 26* | 65*
COCCNC(=O)c1cccc(OC2CCN(Cc3cccc(SC)c3)CC2)c1 | 2% | ? | 1 | -8
Oc1ccc(CNc2cccc(C(F)(F)F)c2)c2cccnc12 | 10µM* | ? | . | .
S=C1SCN(Cc2ccco2)CN1Cc1ccco1 | ? | 4.7µM* | 1 | -5
CCN1C(=O)/C(=C/C2=Cc3ccccc3OC2C)SC1=S (configuration not stated) | -2% | 20% | -6 | -4
Cc1ccc(NC(=O)CN2C(=O)N/C(=C/c3ccc4c(c3)OCCO4)C2=O)cc1 | 24% | 13% | -2 | -4
CCN1C(=O)[C@H]2[C@@H](c3ccc(-c4ccc5c(c4)OCO5)cc3)N3CCC[C@@]3(C(=O)OC)[C@H]2C1=O | ? | -14% | . | .
COc1ccc(N(CC(=O)NCc2ccc(F)cc2)C(=O)Cn2nnc(-c3ccc(C)o3)n2)cc1OC | ? | -6% | 2 | -4
COc1ccc(C(=O)OCC#CCSc2nnc(-c3cccc4ccccc34)o2)cc1 | 17% | 2% | . | .
Cc1c(NC(=O)Cc2noc3ccccc23)cccc1[N+](=O)[O-] | -8% | -5% | 9 | 15
CC(=O)c1cccc(N(CC(=O)Nc2ccccc2F)S(C)(=O)=O)c1 | -4%[5.75 µM] | 0% | -2 | -5
COC(=O)C1CCN(C(=O)c2cc3ccccc3oc2=O)CC1 | . | 103% | 33* | 48*
CC1CCCC(NC(=O)NC(=O)CCl)C1C (configuration not stated) | 0.033µM* | 10µM* | 4 | -8
O=C(NCCCN1CCCC1)C1CCN(C(=O)c2cc3sccc3n2Cc2ccc(F)cc2)CC1 | . | 10µM* | -2 | -9
CC(=O)c1ccc(N2CCN(CN3C(=O)CC4(CCCC4)C3=O)CC2)c(F)c1 | ? | 4% | -2 | -1
CC(=O)N1CCN(c2ccc(NC(=O)c3cc4ccccc4o3)cc2)CC1 | ? | ? | 22 | 20
CSc1nc(C)c2c(n1)N(c1ccc(C(C)C)cc1)CC2 | 4% | 90% | -3 | -7
CCOc1ccc(Cn2c(=O)sc3ccccc32)cc1OC | 53% | ? | 5 | 1
SMILES | Pf growth 48h | Pf growth 96h | Cycloheximide cs | Shiga inhibitor
CCc1ccc(NC(=O)C2CCN(S(=O)(=O)c3cccs3)CC2)cc1 | ? | 220% | 6 | 21
O=C(Nc1ccc(N2CCCC2)cc1)c1cc2ccccc2o1 | ? | ? | 47* | 65*
CC(C)(C)c1ccc(NC(=O)c2ccsc2)cc1 | ? | -22% | 28* | 45*
CCCc1ccc(C(=O)O)cc1 | -14% | ? | . | .
COC(=O)CS(=O)(=O)c1ccc2c(c1)CC(=O)N2 | 3% | 56% | -1 | 7
CNC(=S)N1CCN(c2nc(-c3cccc(OC)c3)cs2)CC1 | -12% | 12µM* | 9.9* | 1
CC1(C)CC(=O)C(C=Nc2ccc(O)cc2)=C(O)C1 | 39% | 1% | 18* | 36*
CCS(=O)(=O)N1CCC(C(=O)NCc2ccccn2)CC1 | -9% | ? | -2 | -18
Oc1ccc(-c2ccccc2)cc1CN1CCCCCC1 | 0.66µM* | ? | -3 | 2
Cc1cc2nc(-c3ccc(SCC(=O)Nc4ccc5c(c4)OCCO5)nc3)[nH]c2cc1C | ? | 2.9µM* | 48* | 157*
O=C(CN1CCN(c2cccc(Cl)c2)CC1)c1ccc(O)cc1O | 4% | 2% | -5 | 6
Cc1ccc(/C=N/N2CCN(c3ccccn3)CC2)o1 | 53% | 33% | 35* | 75*
COC(=O)c1cc(NC(=O)c2cc(-c3ccccc3Cl)oc2C(F)(F)F)ccc1N1CCOCC1 | ? | ? | -3 | 27
COc1ccc(OC)c(NC(=O)C2CC(=O)N(Cc3ccco3)C2)c1 (configuration not stated) | ? | 19% | . | .
CCC1=C(OC(=O)N(CC)CC)N2C(=O)OC(=NCC3CC3)[C@]2(Cc2ccccc2)[C@H]2C1=CC[C@H]1C(=O)N(CC(=O)OC)C(=O)[C@H]12 | 5.9µM* | 7.4µM* | -3 | -5
O=C(Nc1nc2c(s1)CCCC2)c1cc(-c2ccccc2)nc2ccccc12 | ? | 18% | 14* | 19
O=C(C1CC1)N1N=C(c2ccncc2)CC1(O)C(F)(F)F (configuration not stated) | 1% | 89% | 5 | -4
O=C(/C=C/c1ccc(S(=O)(=O)N2CCOCC2)cc1)NC(=S)Nc1ccc(Cl)cc1Cl | ? | -28% | -2 | -14
Cc1nnc(SCC(=O)NNC(=O)C(C)C)[nH]c1=O | 18% | 12µM* | 3 | -2
O=C(c1ccc(Cl)c(S(=O)(=O)Nc2ccccc2C(=O)N2CCc3ccccc3C2)c1)N1CCc2ccccc2C1 | 10µM* | ? | 1 | -17
CC(=O)Nc1ccc(N/C=C/C(=O)c2ccc(C)o2)cc1 | 34% | . | 22* | 71*
CCCCNC(=O)COC(=O)c1c2c(nc3ccccc13)CCC2 | ? | ? | -3 | 23
Cc1cc(O)c(CN2CCN(c3ccccc3)CC2)cc1C | 1.5µM* | . | -3 | -13
COc1ccc(OC)c(N(CC(=O)Nc2ccc3c(c2)OCCO3)S(C)(=O)=O)c1 | 1% | . | -1 | -5
